Source: paper PMC7862700, “An all-to-all approach to the identification of sequence-specific readers for epigenetic DNA modifications on cytosine”

What was measured:
Assay in all cases: DAPPL (digital affinity profiling via proximity ligation, sequencing); 10 mM Tris-HCl pH 7.5, 50 mM NaCl, 1 mM DTT, 4% glycerol, room temperature, 30 min; GST-TFs on glutathione beads, 16-mer random dsDNA library, 0.1% formaldehyde crosslink after washing; high values mean tight binding
[1] = biological target: T1, FLI1 (Homo sapiens, UniProt Q01543 1-452); details: protein: recombinant; tags: N-terminal GST; dsDNA, one strand shown
T1 sequence: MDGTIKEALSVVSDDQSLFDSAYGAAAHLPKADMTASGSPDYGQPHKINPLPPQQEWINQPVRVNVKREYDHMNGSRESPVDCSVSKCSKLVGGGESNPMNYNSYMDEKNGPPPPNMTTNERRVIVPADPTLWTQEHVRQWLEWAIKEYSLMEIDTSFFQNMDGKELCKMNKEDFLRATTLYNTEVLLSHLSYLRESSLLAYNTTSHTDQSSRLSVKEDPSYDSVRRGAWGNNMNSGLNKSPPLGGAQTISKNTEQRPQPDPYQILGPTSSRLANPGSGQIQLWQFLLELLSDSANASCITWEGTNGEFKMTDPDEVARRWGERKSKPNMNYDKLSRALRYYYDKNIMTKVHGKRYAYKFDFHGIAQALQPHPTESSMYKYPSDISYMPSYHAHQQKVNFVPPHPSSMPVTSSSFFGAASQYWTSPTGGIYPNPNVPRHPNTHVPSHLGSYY
Procedure, shortened: (§1)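 GST fusions of human transcription factors were expressed in yeast and captured with glutathione beads. Once given DNA barcodes and pooled alongside a tag-only sample, they were incubated for 30 min at room temperature with 200 nmole of a random double-stranded 16-mer DNA library in Tris/NaCl/DTT/glycerol buffer, then washed, crosslinked (0.1% formaldehyde), proximity-ligated, PCR-amplified and sequenced on an Illumina NextSeq500. The binding signal of each hexamer is its read frequency for a factor divided by its frequency for the tag-only sample.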

[2] = biological target: T2, ELK1 (Homo sapiens, UniProt P19419 1-428); details: protein: recombinant; tags: N-terminal GST; dsDNA, one strand shown
T2 sequence: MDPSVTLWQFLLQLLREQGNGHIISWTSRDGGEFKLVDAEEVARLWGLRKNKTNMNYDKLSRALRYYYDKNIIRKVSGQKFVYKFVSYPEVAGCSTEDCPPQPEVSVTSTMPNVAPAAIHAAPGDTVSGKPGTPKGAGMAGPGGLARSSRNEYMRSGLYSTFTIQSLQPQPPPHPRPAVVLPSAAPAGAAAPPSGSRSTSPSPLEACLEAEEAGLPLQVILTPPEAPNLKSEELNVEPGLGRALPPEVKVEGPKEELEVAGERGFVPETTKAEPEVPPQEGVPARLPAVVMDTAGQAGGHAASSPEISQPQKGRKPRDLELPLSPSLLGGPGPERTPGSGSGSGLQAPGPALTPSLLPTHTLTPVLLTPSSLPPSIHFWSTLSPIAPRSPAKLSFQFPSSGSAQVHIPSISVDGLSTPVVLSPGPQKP
Procedure, shortened: as §1

[3] = biological target: T3, GABPA (Homo sapiens, UniProt Q06546 1-454); details: protein: recombinant; tags: N-terminal GST; dsDNA, one strand shown
T3 sequence: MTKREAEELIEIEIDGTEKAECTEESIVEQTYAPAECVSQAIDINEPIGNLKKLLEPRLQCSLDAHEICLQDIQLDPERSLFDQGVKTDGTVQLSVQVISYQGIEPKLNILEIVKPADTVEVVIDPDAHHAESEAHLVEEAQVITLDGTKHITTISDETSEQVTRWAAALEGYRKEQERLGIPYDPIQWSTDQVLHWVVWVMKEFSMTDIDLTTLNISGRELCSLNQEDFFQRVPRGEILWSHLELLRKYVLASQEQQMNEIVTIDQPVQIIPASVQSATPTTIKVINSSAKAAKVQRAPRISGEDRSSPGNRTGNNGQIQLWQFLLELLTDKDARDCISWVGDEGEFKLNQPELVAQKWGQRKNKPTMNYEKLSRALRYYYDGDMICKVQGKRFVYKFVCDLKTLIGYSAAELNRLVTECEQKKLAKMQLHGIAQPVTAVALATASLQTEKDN
Procedure, shortened: as §1

[4] = biological target: T4, ERG (Homo sapiens, UniProt P11308 1-479); details: protein: recombinant; tags: N-terminal GST; dsDNA, one strand shown
T4 sequence: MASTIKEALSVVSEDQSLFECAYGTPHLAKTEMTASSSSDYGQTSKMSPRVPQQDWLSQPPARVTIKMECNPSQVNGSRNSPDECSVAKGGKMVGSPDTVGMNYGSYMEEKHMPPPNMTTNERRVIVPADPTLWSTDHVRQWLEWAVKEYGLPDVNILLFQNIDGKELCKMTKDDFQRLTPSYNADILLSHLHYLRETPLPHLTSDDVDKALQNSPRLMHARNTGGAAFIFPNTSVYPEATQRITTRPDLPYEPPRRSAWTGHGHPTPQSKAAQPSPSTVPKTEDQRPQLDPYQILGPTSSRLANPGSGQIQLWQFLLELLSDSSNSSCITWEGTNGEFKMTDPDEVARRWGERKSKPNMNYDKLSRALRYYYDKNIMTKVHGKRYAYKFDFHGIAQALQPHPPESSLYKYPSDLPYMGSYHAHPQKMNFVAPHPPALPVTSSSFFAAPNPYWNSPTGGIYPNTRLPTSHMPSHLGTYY
Procedure, shortened: as §1

[5] = biological target: ELF1 (Homo sapiens, UniProt P32519 1-619); details: protein: recombinant; tags: N-terminal GST; dsDNA, one strand shown
Procedure, shortened: as §1

[6] = biological target: T5, EHF (Homo sapiens, UniProt Q9NZC4 1-300); details: protein: recombinant; tags: N-terminal GST; dsDNA, one strand shown
T5 sequence: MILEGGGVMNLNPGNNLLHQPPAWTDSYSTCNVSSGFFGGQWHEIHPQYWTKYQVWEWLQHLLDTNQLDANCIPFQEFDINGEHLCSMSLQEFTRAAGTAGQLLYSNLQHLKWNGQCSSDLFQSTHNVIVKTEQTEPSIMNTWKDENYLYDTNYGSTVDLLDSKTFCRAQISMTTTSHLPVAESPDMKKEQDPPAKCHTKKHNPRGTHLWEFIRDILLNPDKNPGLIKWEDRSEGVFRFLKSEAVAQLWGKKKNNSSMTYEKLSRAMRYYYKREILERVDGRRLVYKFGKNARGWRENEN
Procedure, shortened: as §1

[7] = biological target: SPI1 (Homo sapiens, UniProt P17947 1-270); details: protein: recombinant; tags: N-terminal GST; dsDNA, one strand shown
Procedure, shortened: as §1

[8] = biological target: SPIB (Homo sapiens, UniProt Q01892 1-262); details: protein: recombinant; tags: N-terminal GST; dsDNA, one strand shown
Procedure, shortened: as §1

[9] = biological target: T6, ELK3 (Homo sapiens, UniProt P41970 1-407); details: protein: recombinant; tags: N-terminal GST; dsDNA, one strand shown
T6 sequence: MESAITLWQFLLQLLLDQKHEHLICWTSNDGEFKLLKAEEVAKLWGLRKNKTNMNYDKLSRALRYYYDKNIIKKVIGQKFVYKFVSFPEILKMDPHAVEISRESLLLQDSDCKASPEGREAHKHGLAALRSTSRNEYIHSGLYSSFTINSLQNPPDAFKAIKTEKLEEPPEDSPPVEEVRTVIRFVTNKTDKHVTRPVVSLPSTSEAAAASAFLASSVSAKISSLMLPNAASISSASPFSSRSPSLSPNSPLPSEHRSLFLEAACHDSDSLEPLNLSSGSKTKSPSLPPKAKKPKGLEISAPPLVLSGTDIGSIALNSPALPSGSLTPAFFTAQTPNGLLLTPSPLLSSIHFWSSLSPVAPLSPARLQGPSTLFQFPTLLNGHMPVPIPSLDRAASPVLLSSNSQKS
Procedure, shortened: as §1

[10] = biological target: T7, FEV (Homo sapiens, UniProt Q99581 1-238); details: protein: recombinant; tags: N-terminal GST; dsDNA, one strand shown
T7 sequence: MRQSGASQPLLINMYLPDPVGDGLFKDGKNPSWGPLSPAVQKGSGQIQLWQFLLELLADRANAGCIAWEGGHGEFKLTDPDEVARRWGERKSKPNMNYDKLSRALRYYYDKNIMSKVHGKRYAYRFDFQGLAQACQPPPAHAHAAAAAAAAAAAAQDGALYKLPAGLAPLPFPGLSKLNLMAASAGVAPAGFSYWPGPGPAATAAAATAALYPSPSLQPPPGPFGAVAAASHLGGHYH
Procedure, shortened: as §1

[11] = biological target: ETV5 (Homo sapiens, UniProt P41161 1-510); details: protein: recombinant; tags: N-terminal GST; dsDNA, one strand shown
Procedure, shortened: as §1

[12] = biological target: HSF1 (Homo sapiens, UniProt Q00613 1-529); details: protein: recombinant; tags: N-terminal GST; chain copies: 3; dsDNA, one strand shown
Procedure, shortened: as §1

[13] = biological target: T8, SPIC (Homo sapiens, UniProt Q8N5J4 1-248); details: protein: recombinant; tags: N-terminal GST; dsDNA, one strand shown
T8 sequence: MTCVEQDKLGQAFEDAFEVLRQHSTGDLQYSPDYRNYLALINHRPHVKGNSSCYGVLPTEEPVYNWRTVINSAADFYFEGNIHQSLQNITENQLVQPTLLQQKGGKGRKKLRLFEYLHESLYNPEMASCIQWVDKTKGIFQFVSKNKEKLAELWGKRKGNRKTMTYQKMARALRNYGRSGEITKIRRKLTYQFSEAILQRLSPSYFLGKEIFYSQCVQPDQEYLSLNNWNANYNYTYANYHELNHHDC
Procedure, shortened: as §1

[14] = biological target: ELF4 (Homo sapiens, UniProt Q99607 1-663); details: protein: recombinant; tags: N-terminal GST; dsDNA, one strand shown
Procedure, shortened: as §1

[15] = biological target: T9, ELK4 (Homo sapiens, UniProt P28324-2 1-405); details: protein: recombinant; tags: N-terminal GST; dsDNA, one strand shown
T9 sequence: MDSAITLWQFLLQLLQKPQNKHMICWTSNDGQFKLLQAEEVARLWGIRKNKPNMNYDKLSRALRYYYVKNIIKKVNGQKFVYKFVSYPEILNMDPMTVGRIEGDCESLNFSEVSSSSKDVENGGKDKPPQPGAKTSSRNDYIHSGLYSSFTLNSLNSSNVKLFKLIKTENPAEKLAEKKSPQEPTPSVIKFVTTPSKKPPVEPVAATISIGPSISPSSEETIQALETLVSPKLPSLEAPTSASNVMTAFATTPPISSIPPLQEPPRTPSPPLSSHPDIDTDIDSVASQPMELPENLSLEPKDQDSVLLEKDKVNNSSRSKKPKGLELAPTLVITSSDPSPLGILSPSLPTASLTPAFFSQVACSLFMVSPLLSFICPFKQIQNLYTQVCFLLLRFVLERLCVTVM
Procedure, shortened: as §1

[16] = biological target: T10, ETV2 (Homo sapiens, UniProt O00321 1-342); details: protein: recombinant; tags: N-terminal GST; dsDNA, one strand shown
T10 sequence: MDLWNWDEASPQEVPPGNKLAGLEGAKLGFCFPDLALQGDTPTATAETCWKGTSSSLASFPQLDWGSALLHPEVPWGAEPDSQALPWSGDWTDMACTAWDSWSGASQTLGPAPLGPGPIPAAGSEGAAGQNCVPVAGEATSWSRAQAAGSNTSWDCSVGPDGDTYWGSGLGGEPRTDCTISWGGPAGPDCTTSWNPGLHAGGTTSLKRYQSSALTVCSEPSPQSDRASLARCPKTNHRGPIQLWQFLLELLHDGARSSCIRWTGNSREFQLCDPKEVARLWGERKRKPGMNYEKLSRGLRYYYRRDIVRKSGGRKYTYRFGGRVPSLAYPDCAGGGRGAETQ
Procedure, shortened: as §1

[17] = biological target: T11, ELF3 (Homo sapiens, UniProt P78545 1-371); details: protein: recombinant; tags: N-terminal GST; dsDNA, one strand shown
T11 sequence: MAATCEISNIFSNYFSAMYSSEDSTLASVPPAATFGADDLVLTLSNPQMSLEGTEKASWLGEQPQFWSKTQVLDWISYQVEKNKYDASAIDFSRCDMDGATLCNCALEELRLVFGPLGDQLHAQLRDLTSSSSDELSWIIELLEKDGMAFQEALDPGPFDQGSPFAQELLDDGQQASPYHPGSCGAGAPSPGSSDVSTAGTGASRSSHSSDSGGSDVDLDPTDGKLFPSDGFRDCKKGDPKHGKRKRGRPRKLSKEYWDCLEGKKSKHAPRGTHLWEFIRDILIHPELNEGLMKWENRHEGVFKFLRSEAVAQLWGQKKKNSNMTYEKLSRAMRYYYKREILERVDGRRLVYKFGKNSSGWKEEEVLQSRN
Procedure, shortened: as §1

[18] = biological target: CRX (Homo sapiens, UniProt O43186 1-299); details: protein: recombinant; tags: N-terminal GST; dsDNA, one strand shown
Procedure, shortened: as §1

[19] = biological target: ETV1 (Homo sapiens, UniProt P50549 1-477); details: protein: recombinant; tags: N-terminal GST; dsDNA, one strand shown
Procedure, shortened: as §1

Sequence of CRX (O43186 whole entry): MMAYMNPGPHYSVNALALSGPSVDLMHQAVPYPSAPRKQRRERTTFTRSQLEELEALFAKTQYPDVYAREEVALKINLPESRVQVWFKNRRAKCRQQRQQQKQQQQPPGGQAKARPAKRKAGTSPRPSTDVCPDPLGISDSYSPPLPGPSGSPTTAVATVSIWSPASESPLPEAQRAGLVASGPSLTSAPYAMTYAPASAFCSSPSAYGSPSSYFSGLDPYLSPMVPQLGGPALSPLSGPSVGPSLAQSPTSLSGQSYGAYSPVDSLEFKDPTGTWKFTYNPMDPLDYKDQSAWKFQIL
Sequence of SPIB (Q01892 whole entry): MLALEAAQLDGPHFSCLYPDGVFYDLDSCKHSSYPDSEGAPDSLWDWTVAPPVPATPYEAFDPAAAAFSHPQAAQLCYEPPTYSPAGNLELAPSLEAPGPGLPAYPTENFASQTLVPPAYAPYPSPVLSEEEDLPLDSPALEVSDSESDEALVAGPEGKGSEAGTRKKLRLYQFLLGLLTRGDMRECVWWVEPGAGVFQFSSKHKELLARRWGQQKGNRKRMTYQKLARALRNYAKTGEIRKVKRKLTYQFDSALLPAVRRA
Sequence of HSF1 (Q00613 whole entry): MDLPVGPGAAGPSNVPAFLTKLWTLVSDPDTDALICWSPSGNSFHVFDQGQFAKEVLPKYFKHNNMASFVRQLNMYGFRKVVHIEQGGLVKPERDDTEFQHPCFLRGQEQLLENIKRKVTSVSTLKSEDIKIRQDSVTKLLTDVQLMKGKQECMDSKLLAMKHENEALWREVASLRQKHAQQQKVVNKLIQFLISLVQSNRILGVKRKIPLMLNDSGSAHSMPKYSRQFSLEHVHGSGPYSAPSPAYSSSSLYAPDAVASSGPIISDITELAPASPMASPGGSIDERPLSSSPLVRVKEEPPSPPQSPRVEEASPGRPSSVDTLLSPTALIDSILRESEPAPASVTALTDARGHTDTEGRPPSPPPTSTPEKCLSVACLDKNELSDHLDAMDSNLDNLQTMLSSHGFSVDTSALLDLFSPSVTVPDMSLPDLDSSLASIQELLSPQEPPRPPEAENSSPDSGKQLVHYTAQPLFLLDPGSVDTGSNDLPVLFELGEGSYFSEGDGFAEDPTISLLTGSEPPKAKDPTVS
Sequence of ELF4 (Q99607 whole entry): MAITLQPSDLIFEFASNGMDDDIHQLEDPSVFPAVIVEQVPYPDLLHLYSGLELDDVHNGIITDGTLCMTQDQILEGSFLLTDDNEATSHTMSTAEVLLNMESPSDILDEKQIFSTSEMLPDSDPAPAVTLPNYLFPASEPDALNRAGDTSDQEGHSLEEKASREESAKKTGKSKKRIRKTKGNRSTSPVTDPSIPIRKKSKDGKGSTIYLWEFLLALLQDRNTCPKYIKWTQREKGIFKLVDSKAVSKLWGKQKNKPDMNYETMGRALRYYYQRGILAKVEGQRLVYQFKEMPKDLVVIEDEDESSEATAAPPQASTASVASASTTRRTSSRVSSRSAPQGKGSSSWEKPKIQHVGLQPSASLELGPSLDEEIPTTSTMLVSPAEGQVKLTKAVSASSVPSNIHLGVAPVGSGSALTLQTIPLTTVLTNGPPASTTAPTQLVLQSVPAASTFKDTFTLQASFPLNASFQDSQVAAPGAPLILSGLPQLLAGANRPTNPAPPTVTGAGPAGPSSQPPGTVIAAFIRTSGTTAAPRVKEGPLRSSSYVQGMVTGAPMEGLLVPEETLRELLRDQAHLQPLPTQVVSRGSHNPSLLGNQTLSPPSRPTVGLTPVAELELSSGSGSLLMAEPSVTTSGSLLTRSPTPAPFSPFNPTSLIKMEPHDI
Sequence of ELF1 (P32519 whole entry): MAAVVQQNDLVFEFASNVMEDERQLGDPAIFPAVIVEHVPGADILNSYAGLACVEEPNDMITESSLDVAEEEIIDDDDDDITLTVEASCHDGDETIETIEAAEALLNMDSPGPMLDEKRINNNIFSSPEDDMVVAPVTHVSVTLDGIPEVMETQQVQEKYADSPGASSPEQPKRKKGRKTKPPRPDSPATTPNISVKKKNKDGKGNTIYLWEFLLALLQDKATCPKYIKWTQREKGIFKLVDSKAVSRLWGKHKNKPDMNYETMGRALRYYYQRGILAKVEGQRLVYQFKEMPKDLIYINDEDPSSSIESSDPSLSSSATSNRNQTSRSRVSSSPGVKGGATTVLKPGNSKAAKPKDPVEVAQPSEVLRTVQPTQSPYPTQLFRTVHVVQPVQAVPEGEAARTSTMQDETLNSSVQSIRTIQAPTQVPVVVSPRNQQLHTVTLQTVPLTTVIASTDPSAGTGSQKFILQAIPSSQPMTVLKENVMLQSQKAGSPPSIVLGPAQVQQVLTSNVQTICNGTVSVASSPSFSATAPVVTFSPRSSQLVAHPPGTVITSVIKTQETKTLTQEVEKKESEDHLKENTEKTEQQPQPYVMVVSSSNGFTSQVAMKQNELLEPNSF
Sequence of ETV5 (P41161 whole entry): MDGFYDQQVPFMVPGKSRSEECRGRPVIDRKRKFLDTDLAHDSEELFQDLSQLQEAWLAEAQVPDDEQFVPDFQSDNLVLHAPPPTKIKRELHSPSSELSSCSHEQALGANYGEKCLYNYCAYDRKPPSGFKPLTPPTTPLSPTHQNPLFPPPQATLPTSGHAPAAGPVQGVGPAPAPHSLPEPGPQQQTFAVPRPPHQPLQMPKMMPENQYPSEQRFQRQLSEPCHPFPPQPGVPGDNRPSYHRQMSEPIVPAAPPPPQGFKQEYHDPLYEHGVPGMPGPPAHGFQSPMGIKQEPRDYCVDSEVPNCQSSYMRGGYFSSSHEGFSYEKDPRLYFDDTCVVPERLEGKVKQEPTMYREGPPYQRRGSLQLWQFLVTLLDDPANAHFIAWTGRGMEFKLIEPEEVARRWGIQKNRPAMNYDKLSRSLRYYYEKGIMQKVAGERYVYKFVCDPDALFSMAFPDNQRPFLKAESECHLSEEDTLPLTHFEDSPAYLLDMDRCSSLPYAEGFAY
Sequence of ETV1 (P50549 whole entry): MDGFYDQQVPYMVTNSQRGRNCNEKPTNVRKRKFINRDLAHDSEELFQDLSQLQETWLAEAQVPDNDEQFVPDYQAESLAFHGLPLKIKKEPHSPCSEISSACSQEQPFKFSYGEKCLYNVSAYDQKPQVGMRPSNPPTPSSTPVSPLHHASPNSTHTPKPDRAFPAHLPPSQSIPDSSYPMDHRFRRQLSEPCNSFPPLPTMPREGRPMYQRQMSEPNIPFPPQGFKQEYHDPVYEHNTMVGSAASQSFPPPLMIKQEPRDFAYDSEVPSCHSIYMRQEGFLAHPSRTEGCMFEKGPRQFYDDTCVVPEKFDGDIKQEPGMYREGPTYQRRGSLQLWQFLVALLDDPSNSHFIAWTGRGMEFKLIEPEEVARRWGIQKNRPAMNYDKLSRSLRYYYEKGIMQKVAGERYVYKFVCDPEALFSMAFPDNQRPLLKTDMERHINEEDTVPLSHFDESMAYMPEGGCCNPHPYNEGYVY

CCCGCA
binding signal [1]: 1.23 fold enrichment (6-mer frequency, TF over GST control) | binding signal [2]: 1.2 fold enrichment (6-mer frequency, TF over GST control) | binding signal [3]: 1.25 fold enrichment (6-mer frequency, TF over GST control) | binding signal [4]: 1.15 fold enrichment (6-mer frequency, TF over GST control) | binding signal [5]: 1.29 fold enrichment (6-mer frequency, TF over GST control) | binding signal [6]: 1.29 fold enrichment (6-mer frequency, TF over GST control) | binding signal [7]: 1.22 fold enrichment (6-mer frequency, TF over GST control) | binding signal [8]: 1.29 fold enrichment (6-mer frequency, TF over GST control) | binding signal [9]: 1.25 fold enrichment (6-mer frequency, TF over GST control) | binding signal [10]: 1.26 fold enrichment (6-mer frequency, TF over GST control) | binding signal [11]: 1.27 fold enrichment (6-mer frequency, TF over GST control) | binding signal [12]: 1.22 fold enrichment (6-mer frequency, TF over GST control) | binding signal [13]: 1.27 fold enrichment (6-mer frequency, TF over GST control) | binding signal [14]: 1.34 fold enrichment (6-mer frequency, TF over GST control) | binding signal [15]: 1.35 fold enrichment (6-mer frequency, TF over GST control) | binding signal [16]: 1.28 fold enrichment (6-mer frequency, TF over GST control) | binding signal [17]: 1.36 fold enrichment (6-mer frequency, TF over GST control) | binding signal [18]: 1.1 fold enrichment (6-mer frequency, TF over GST control) | binding signal [19]: 1.23 fold enrichment (6-mer frequency, TF over GST control)
